Source: article PMC5540273 (PLoS ONE, 2017)

Test system: GSK3B
Settings: concentration: 1 μM,replicates: in singlicate; n = 1
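Also: KINOMEscan kinase panel screen.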

| SMILES | %Inh |
| --- | --- |
| C=CC(=O)Nc1cc2c(Nc3ccc(F)c(Cl)c3)ncnc2cc1OCCCN1CCOCC1 [GW781483] | 0% |
| CC(C)Nc1cc(-c2ccc3c(N)n[nH]c3c2)nc(N)n1 [GSK2221681] | 4% |
| COc1ccc(C[C@@H](CN)NC(=O)c2cc(Br)c(-c3ccnc4[nH]ccc34)s2)cc1.Cl.Cl [GSK1389063] | 8% |
| Cc1occc1-c1nc(N)c(OC[C@@H](N)Cc2c[nH]c3ccccc23)cc1-c1cc2c(C)n[nH]c2cn1 [GSK1660450] | 97.9% |
| Cc1ccc2c(-c3ccncc3)c(-c3ccc(F)cc3)nn2c1.Cl [GW461484] | 16% |
| O=C(NCCCN1CCOC1=O)c1cnc(NCc2cc(Cl)ccc2Cl)nc1NC1CCCC1 | 0% |
| Cc1n[nH]c2ccc(-c3cc(OC[C@@H](N)Cc4ccccc4)cnc3-c3ccoc3)cc12.O=C(O)C(F)(F)F.O=C(O)C(F)(F)F [GSK507358] | 49% |
| Cc1cc2cn[nH]c2cc1-c1cccc2c(N)c(C(N)=O)nnc12 | 23% |
| NC(=O)c1cc(-c2ccccc2)cc2c(C3CCNCC3)c[nH]c12 [GSK301362] | 14% |
| Cc1ccc(-n2nc(C(C)(C)C)cc2NC(=O)Nc2ccc(OCCN3CCOCC3)c3ccccc23)cc1 [GW839464] | 0% |
| CC(C)N1C(=O)Cc2cc(Nc3ncc(C(F)(F)F)c(NCc4cccc(S(C)(=O)=O)c4)n3)ccc21 | 0% |
| O=C(NCCNc1ccnc(NCc2ccc(F)cc2)n1)c1cc2ccccc2s1 [GSK1379944] | 78% |
